Measured values published in PubChem BioAssay (Tox21).
Several values for one entry are separate records, joined by “and”; a condition that tells them apart may be missing. Equal entries are not always repeated. Results filed as inconclusive are left out. Where a call stands in place of a potency, no number is given. A number with no mark means an inactive call. Activity calls are given as the source filed them. Calls follow the shape of the dose curve; as a rule, active = well fitted cell-killing curve with a large enough effect in the repeat runs; inconclusive = weak or mixed curves, or effect the other way; inactive = flat fitted curve, though single readings scatter.

What was measured:
[1] = cAMP Responsive Elements (CRE) small molecule antagonists, cell-based qHTS assay: qHTS cell viability counter screen (AID 2060913); also: nearly all actives have a fitted effect of over 40% in size
Method in brief: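 Cytotoxicity read in the same wells as the CRE-bla HEK293T antagonist assay: after 3 h compound with 0.25 uM NKH477 final and 2 h beta-lactamase substrate, CellTiter-Glo luminescence measured.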

[2] = cAMP Responsive Elements (CRE) small molecule agonists, cell-based qHTS assay: qHTS cell viability counter screen (AID 2060914); also: nearly all actives have a fitted effect of over 50% in size
Method in brief: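 Cytotoxicity was measured as ATP luminescence (CellTiter-Glo, 30 min at room temperature) in the same wells as the CRE-bla FRET read-out. HEK293T CRE-bla cells had 3 h compound exposure at 37C/5% CO2.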
Potency is read from the fitted curve at half-maximal effect.

Compound | Potency [1] | Potency [2] | viability change, negative = cytotoxic [1] | activity change, negative = cytotoxicity [2]
COc1ccc(Nc2ccccc2)c(C)c1 | inactive | inactive |  | 
COc1ccc(C#N)cc1 | inactive | inactive |  | 
O=c1c(O)c(-c2ccc(O)cc2O)oc2cc(O)cc(O)c12 | inactive | inactive |  | 
C[N+](C)(C)CC[N+]1(C)Cc2c(Cl)c(Cl)c(Cl)c(Cl)c2C1 | inactive | inactive |  | 
Nc1ccc(S(=O)(=O)NC(=O)c2ccccc2)cc1 | inactive | inactive |  | 
N[C@@H](CCC(=O)Nc1ccc([N+](=O)[O-])cc1)C(=O)O | inactive | inactive |  | 
CC1=NN(c2ccc(C(=O)O)cc2)C(=O)C1 | inactive | inactive |  | 
Cc1ccccc1N=C(N)Nc1ccccc1C | inactive | inactive |  | 
O[C@@H]([C@H](O)[C@H](O)CBr)[C@H](O)CBr | inactive | inactive |  | 
CCOC(=O)C(=O)OCC | inactive | inactive |  | 
CCOC(=O)[C@@H](C)Oc1ccc(Oc2nc3ccc(Cl)cc3o2)cc1 | inactive | inactive |  | 
C=C/C=C/C=C/CCCCC |  |  | -0.548% [at 18.9 µM] | -22.6% [at 18.9 µM]
CCCCCCOC(=O)CCCCCCCC(=O)OCCCCCC | inactive | inactive |  | 
COC(=O)[C@H]1[C@H]2C[C@@H]3c4[nH]c5cc(OC)ccc5c4CCN3C[C@H]2C[C@@H](OC(=O)/C=C/c2ccc(O)c(OC)c2)[C@@H]1OC | inactive | inactive |  | 
O=C=NCc1cccc(CN=C=O)c1 |  |  | 5.35% [at 18.9 µM] | -0.289% [at 18.9 µM]
O=C(O)c1ccc(S(=O)(=O)O)cc1C(=O)O | inactive | inactive |  | 
CC(C)COC(=O)c1ccccc1 | inactive | inactive |  | 
O=C(O)c1ccc2c(c1)nc(C(=O)NC1CCN(C3CC3)CC1)n2Cc1cc(-c2ccc(Cl)s2)on1 |  |  | -0.942% [at 18.9 µM] | -9.02% [at 18.9 µM]
CC[C@@]1(c2ccccc2)NC(=O)N(C)C1=O | inactive | inactive |  | 
Cc1ccc(C(=O)c2ccc(CC(=O)O)n2C)cc1 | inactive | inactive |  | 
CN(C)CCCNCCCN(C)C | inactive | inactive |  | 
O=CN1CCCCC1 | inactive | inactive |  | 

Compound | Potency [1] | Potency [2] | viability change, negative = cytotoxic [1] | activity change, negative = cytotoxicity [2]
c1ccc2c(c1)[nH]c1ccccc12 | inactive | inactive |  | 
O=C(O)CS | inactive | inactive |  | 
CCOCCO | inactive | inactive |  | 
COc1nccnc1NS(=O)(=O)c1ccc(N)cc1 | inactive | inactive |  | 
COCCOC(=O)C1=C(C)NC(C)=C(C(=O)OC/C=C/c2ccccc2)C1c1cccc([N+](=O)[O-])c1 (configuration not stated) | inactive | inactive |  | 
CCC(C)c1cc([N+](=O)[O-])cc([N+](=O)[O-])c1OC(=O)OC(C)C (configuration not stated) | inactive | inactive |  | 
CC1(C)C(=O)C(C)(C)C1=O | inactive | inactive |  | 
CCC(CO)CO | inactive | inactive |  | 
CN(C)c1ccc(N=Nc2ccccc2C(=O)O)cc1 | inactive | inactive |  | 
CC(C)CC(=O)CC(C)CC(C)C (configuration not stated) | inactive | inactive |  | 
O=C(c1ccccc1)C1CCC1 | inactive | inactive |  | 
Cc1ccc(O)c([N+](=O)[O-])c1 | inactive | inactive |  | 
COC(=O)c1ccccc1C(=O)O | inactive | inactive |  | 
CN(C)C(=O)Nc1ccccc1 | inactive | inactive |  | 
CCCCCCCCCCCCOC(=O)c1ccc(O)cc1 | inactive | inactive |  | 
CCCCOC(=O)CCS | inactive | inactive |  | 
CCCCCCCCCOC(=O)c1ccccc1C(=O)OCCCCCCCCC | inactive | inactive |  | 
CN(C)CCC[C@@]1(c2ccc(F)cc2)OCc2cc(C#N)ccc21 | inactive | inactive |  | 
O=C1c2ccccc2-c2ccccc21 | inactive | inactive |  | 
Cc1cccc2cccnc12 | inactive | inactive |  | 
CCCCCCCCCCCCCCCCC | inactive | inactive |  | 
CCCCCCCCCCCCCCCC[N+](C)(C)Cc1ccccc1 | 63.1 µM (active) and 49.4 µM (active) and 33.5 µM (active) | 70.8 µM (active) and 44.1 µM (active) and 26.6 µM (active) |  | 

Compound | Potency [1] | Potency [2] | viability change, negative = cytotoxic [1] | activity change, negative = cytotoxicity [2]
CC1(C)O[C@H]2CC(=O)OC[C@]23[C@H]2CC[C@@]4(C)[C@H](c5ccoc5)OC(=O)[C@H]5O[C@]54[C@]2(C)C(=O)C[C@@H]13 | inactive | inactive |  | 
CCCCCCCCCCCCc1ccccc1 | inactive | inactive |  | 
CCCC(=O)CC | inactive | inactive |  | 
S=C(SSSSSSC(=S)N1CCCCC1)N1CCCCC1 |  |  | 6.65% [at 18.9 µM] | -4.69% [at 18.9 µM]
O=C(O)COc1nn(Cc2ccccc2)c2ccccc12 | inactive | inactive |  | 
CN1C(C)(C)CCCC1(C)C | inactive | inactive |  | 
CC(C)(C)c1cccc(O)c1 | inactive | inactive |  | 
CCCCCCCCCCCC(C)=O | inactive | inactive |  | 
CC/C=C\CCCCO | inactive | inactive |  | 
CCN(CC)c1ccc(C(=O)c2ccccc2C(=O)O)c(O)c1 | inactive | inactive |  | 
CC(C)=CCC1C(=O)N(c2ccccc2)N(c2ccccc2)C1=O | inactive | inactive |  | 
COC(=O)[C@H]1[C@H]2C[C@@H]3c4[nH]c5cc(OC)ccc5c4CCN3C[C@H]2C[C@@H](OC(=O)c2cc(OC)c(OC)c(OC)c2)[C@@H]1OC | inactive | inactive |  | 
COc1ccc(CCN(C)CCCC(C#N)(c2cc(OC)c(OC)c(OC)c2)C(C)C)cc1OC (configuration not stated) | inactive | inactive |  | 
CC/C=C\CC1=C(C)CCC1=O | inactive | inactive |  | 
CCCCOCCO | inactive | inactive |  | 
Nc1cc(C(=O)O)ccc1Cl | inactive | inactive |  | 
CCCCCCCCC/C=C/CC1CC(=O)OC1=O (configuration not stated) | inactive | inactive |  | 
O=C(O)Cc1cccc2ccccc12 | inactive | inactive |  | 
OCC1(CO)COCOC1 | inactive | inactive |  | 
Cc1cn([C@H]2C[C@H](N=[N+]=[N-])[C@@H](CO)O2)c(=O)[nH]c1=O | inactive | inactive |  | 
COC(=O)[C@@H]1[C@H]2C[C@H]3c4[nH]c5ccccc5c4CCN3C[C@@H]2CC[C@@H]1O | inactive | inactive |  | 
COC(C)OC | inactive | inactive |  | 

Compound | Potency [1] | Potency [2] | viability change, negative = cytotoxic [1] | activity change, negative = cytotoxicity [2]
CCCCCCOCCO | inactive | inactive |  | 
O=C=NCCCCCCN=C=O | inactive | inactive |  | 
CS(=O)(=O)O | inactive | inactive |  | 
CC1(C)[C@@H](O[C@H]2O[C@H](C(=O)O)[C@@H](O)[C@H](O)[C@H]2O[C@@H]2O[C@H](C(=O)O)[C@@H](O)[C@H](O)[C@H]2O)CC[C@]2(C)[C@H]3C(=O)C=C4[C@@H]5C[C@@](C)(C(=O)O)CC[C@]5(C)CC[C@@]4(C)[C@]3(C)CC[C@@H]12 | inactive | inactive |  | 
Nc1ccc(S(=O)(=O)Nc2ccccc2)cc1 | inactive | inactive |  | 
CC(=O)OC1CCC(C(C)(C)C)CC1 (configuration not stated) | inactive | inactive |  | 
CCOC(C)(C)C | inactive | inactive |  | 
Cl/C(=C\n1cncn1)c1ccc(Cl)cc1Cl | inactive | inactive |  | 
C[C@]12C(=O)OC(=O)[C@H]1[C@H]1C=C[C@@H]2C1 | inactive | inactive |  | 
CNCCO | inactive | inactive |  | 
C=COCC1CCC(CO)CC1 (configuration not stated) | inactive | inactive |  | 
CCCCCCCCCCCCN1CCCCCC1=O | inactive | inactive |  | 
CC(C)CC(=O)CC(C)C | inactive | inactive |  | 
CCCCCCC(C)(C)S | inactive | inactive |  | 
COc1cc(C(C)C)c2c(c1)S(=O)(=O)N(COc1cc(=O)n3cccc(OCCN4CCCCC4)c3n1)C2=O |  |  | -2.74% [at 18.9 µM] | 4.87% [at 18.9 µM]
Cc1c(N(C)C)c(=O)n(-c2ccccc2)n1C | inactive | inactive |  | 
CO[C@H]1C=CO[C@@]2(C)Oc3c(C)c(O)c4c(O)c(cc(O)c4c3C2=O)NC(=O)/C(C)=C\C=C/[C@H](C)[C@H](O)[C@@H](C)[C@@H](O)[C@@H](C)[C@H](OC(C)=O)[C@@H]1C | inactive | inactive |  | 
CCCCC[C@H](O)/C=C/[C@H]1[C@H](O)CC(=O)[C@@H]1C/C=C\CCCC(=O)O | inactive | inactive |  | 
CC(=O)O[C@@H]1CC2CCC1(C)C2(C)C (some centres not stated) | inactive | inactive |  | 
CN(C)C/C=C(/c1ccc(Br)cc1)c1cccnc1 | inactive | inactive |  | 
CC(=O)Nc1ccc(C)c(Cl)c1 | inactive | inactive |  | 
O=C1CCCCO1 | inactive | inactive |  | 

Compound | Potency [1] | Potency [2] | viability change, negative = cytotoxic [1] | activity change, negative = cytotoxicity [2]
Cc1ccc(C(=O)c2cc(O)c(O)c([N+](=O)[O-])c2)cc1 | inactive | inactive |  | 
Nc1ccc(Cl)c([N+](=O)[O-])c1 | inactive | inactive |  | 
CCCN(CCC)CCc1cccc2c1CC(=O)N2 | inactive | inactive |  | 
CO/N=C(/C(=O)N[C@@H]1C(=O)N2C(C(=O)[O-])=C(C[n+]3ccn4ncccc43)CS[C@H]12)c1nsc(N)n1 | inactive | inactive |  | 
C=C1CC[C@H]2C[C@@H]1C2(C)C | inactive | inactive |  | 
O=C(O)CCS | inactive | inactive |  | 
CC(=O)NCCO | inactive | inactive |  | 
CCN(CC)c1ccc(N=Nc2ccccc2)cc1 | inactive | inactive |  | 
C=C[Si](OCC)(OCC)OCC | inactive | inactive |  | 
O=C(OCc1ccccc1)c1ccccc1O | inactive | inactive |  | 
CCC(=O)C1CC(C(C)C)CC=C1C (configuration not stated) | inactive | inactive |  | 
Nc1cnn([C@@H]2O[C@H](CO)[C@@H](O)[C@H]2O)c(=O)n1 | inactive | 970 nM (active) |  | 
CC(C)OP(=O)(CP(=O)(OC(C)C)OC(C)C)OC(C)C | inactive | inactive |  | 
CCCCNc1ccc(NCCCC)c2c1C(=O)c1ccccc1C2=O |  |  | 6.2% [at 18.9 µM] | -7.45% [at 18.9 µM]
Oc1ccc(-c2ccc(O)cc2)cc1 | inactive | inactive |  | 
O=C1CCC(N2C(=O)c3ccccc3C2=O)C(=O)N1 (configuration not stated) | inactive | inactive |  | 
O=S(=O)(O)c1ccccc1 | inactive | inactive |  | 
C[C@H]1C[C@H]2[C@@H]3CCC4=CC(=O)C=C[C@]4(C)[C@@]3(F)[C@@H](O)C[C@]2(C)[C@@]1(O)C(=O)COP(=O)(O)O | inactive | inactive |  | 
